These results are taken from PubChem BioAssay (NCATS).

Values joined by “and” are separate entries in the source; they are usually repeats but may differ in a detail not shown here. Equal entries are not always repeated. Active and inactive are the calls of the source. Calls follow the shape of the full dose curve.
Potency is read from the fitted curve at half-maximal effect.

The target of this assay is Glucocorticoid receptor (Homo sapiens) (UniProt P04150). The assay can be described thus: GR-EFC Redistribution (AID 451). The following applies: CHO-K1 GR-EFC translocation, beta-gal luminescence, 2 h. The text has this: NIH Molecular Libraries Screening Centers Network [MLSCN]
Chain of Glucocorticoid receptor (Homo sapiens) (P04150 whole entry, looked up): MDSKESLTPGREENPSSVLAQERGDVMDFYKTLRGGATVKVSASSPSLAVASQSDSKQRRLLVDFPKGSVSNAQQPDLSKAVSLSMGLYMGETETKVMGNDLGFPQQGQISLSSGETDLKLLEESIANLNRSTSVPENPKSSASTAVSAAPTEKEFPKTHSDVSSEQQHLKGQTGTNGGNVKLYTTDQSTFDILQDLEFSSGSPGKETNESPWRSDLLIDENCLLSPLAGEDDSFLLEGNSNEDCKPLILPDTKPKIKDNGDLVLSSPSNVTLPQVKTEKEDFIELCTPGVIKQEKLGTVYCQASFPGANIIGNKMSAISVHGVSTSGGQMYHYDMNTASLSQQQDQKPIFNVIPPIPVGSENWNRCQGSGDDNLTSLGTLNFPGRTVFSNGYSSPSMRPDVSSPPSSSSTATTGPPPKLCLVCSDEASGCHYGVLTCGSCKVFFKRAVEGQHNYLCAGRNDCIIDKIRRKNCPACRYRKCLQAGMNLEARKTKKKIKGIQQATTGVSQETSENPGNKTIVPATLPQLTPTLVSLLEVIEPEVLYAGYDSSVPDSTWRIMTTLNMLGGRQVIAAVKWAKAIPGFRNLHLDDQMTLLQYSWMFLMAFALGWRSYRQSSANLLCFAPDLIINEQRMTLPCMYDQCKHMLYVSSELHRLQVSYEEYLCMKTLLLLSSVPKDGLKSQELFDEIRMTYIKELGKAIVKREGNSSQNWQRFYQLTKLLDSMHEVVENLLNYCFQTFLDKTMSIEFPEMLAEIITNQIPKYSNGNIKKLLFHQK
NIH Chemical Genomics Center [NCGC]
The glucocorticoid receptor (GR) is a cytoplasmic receptor that belongs to the nuclear receptor family of ligand-dependent transcription factors. Upon glucocorticoid binding to its receptor, the glucocorticoid-GR complex translocates into the nucleus, where it binds as a dimer to specific DNA sequences (glucocorticoid response elements), enhancing or suppressing transcription of a wide variety of glucocorticoid-responsive genes. In addition to their important roles in normal physiology and metabolism, glucocorticoids are administered exogenously as treatments for a wide variety of allergic, autoimmune, and neoplastic conditions. Identification of compounds that modulate aspects of GR signalling would be useful in dissecting glucocorticoid response pathways as well as developing GR modulators with more targeted clinical effects.
Traditionally, GR modulators have been identified using receptor binding or direct transactivation assays. However, assays for glucocorticoid-dependent nuclear translocation can also be used to screen for compounds affecting GR signaling.
Immunocytochemical staining has been used to assay for GR translocation, but is not suitable for high throughout screening due to the multiple reagent addition and wash steps required. Recently, a novel cell-based GR assay in Enzyme Fragment Complementation (EFC) format was developed by DiscoveRx (Fremont, CA). The assay uses EFC of b-galactosidase (b-gal) as an indicator of GR-translocation in engineered CHO-K1 biosensor cells. The enzyme acceptor (EA) fragment of b-gal resides in the nucleus , as designed through the use of a proprietary set of sequence additions and modifications. The small peptide enzyme donor (ED) fragment of b-gal is fused directly to the C-terminus of GR, and is localized in the cytoplasm is the absence of receptor signaling. Upon binding to a GR ligand, the complex translocates to the nucleus, where intact enzyme activity is restored by complementation and b-gal activity is detected. We optimized this GR-EFC assay in homogenous 1536-well plate assay format for high throughput screening.
NCGC Assay Protocol Summary:
CHO-K1 cells stably expressing NLS-enzyme acceptor fragment (EA) of b-gal and GR-enzyme donor (ED) fragment of b-gal were maintained in F12 medium (Invitrogen, Carlsbad, CA) at 37 Celsius degrees under a humidified atmosphere containing 5% CO2 and 95% air. The medium contained 10% FBS, 2 mM L-glutamine, 50 U/ml penicillin 50 ug/ml streptomycin, and 250 ug/ml hygromycin and 500 ug/ml G418 (Invitrogen).
GR-translocation was measured beta-gal enzyme activity using the PathHunter Detection Kit containing cell membrane permeablizing reagent and beta-gal substrate (DiscoveRx, Fremont, CA). All compounds were screened as titrations from 0.6 nM to 46 uM final concentration. The assay was performed in 1536-well format as follows:
5 uL cell suspension (1,000 cells)/well
Incubation at 37 Celsius degrees for two hours
1.25 uL 1X detection buffer from the kit supplied by DiscoveRx
Incubation at room temperature for one hour
Read plate in luminescence mode in ViewLux plate reader (PerkinElmer)
Keywords: NIH Roadmap, MLSCN, MLI, MLSMR, GR-EFC, GREFC, qHTS, NCGC
`Nc1ncnc2c1ncn2[C@@H]1O[C@@H](CO)[C@H](O)[C@H]1O`: the Potency was > 20.6 µM (inactive). For `CC1(C)CCC2=C(O1)c1ccccc1C(=O)C2=O` the value was > 46 µM (inactive); for `O=C(O)CCc1nc(-c2ccccc2)c(-c2ccccc2)o1`, > 46 µM (inactive) and > 20.6 µM (inactive) and > 9.22 µM (inactive). Consider `COc1ccc(-c2coc3cc(O)ccc3c2=O)cc1`, for which the Potency was > 46 µM (inactive). In the case of `CC(=O)CCCCn1c(=O)c2c(ncn2C)n(C)c1=O`, the Potency is > 46 µM (inactive) and > 20.6 µM (inactive).

Consider `O=C1NC(=O)C(c2ccccc2)(c2ccccc2)N1`, for which the Potency is > 46 µM (inactive). For `CCN1CCC[C@H]1CNC(=O)c1cc(S(N)(=O)=O)ccc1OC`, the Potency was > 20.6 µM (inactive) and > 46 µM (inactive). `c1cc(-c2sc(-c3ccncc3)c(-c3ccncc3)c2-c2ccncc2)ccn1`: the Potency is > 9.22 µM (inactive).

For `CC(C)[C@H](CO)Nc1nc(Nc2ccc(C(=O)O)c(Cl)c2)c2ncn(C(C)C)c2n1`, the Potency was > 46 µM (inactive). Under `C[C@@H](O)[C@H]1C(=O)N2C(C(=O)O)=C(S[C@@H]3CN[C@H](C(=O)N(C)C)C3)[C@H](C)[C@H]12` stands > 20.6 µM (inactive); under `O=c1c(-c2ccc(O)cc2)coc2cc(O)ccc12`, > 46 µM (inactive); under `COCCCCC(=NOCCN)c1ccc(C(F)(F)F)cc1`, > 46 µM (inactive) and > 20.6 µM (inactive).

With `CCCNC(=O)NS(=O)(=O)c1ccc(Cl)cc1`, the Potency is > 46 µM (inactive) and > 20.6 µM (inactive). As for `O=C1NCC2(CCN(CCc3ccccc3)CC2)O1`, the Potency was > 46 µM (inactive) and > 20.6 µM (inactive).

Consider `CC(C)OC(=O)C(C)(C)Oc1ccc(C(=O)c2ccc(Cl)cc2)cc1`, for which the Potency was > 46 µM (inactive) and > 20.6 µM (inactive). For `COc1ccc(-c2coc3cc(O)cc(O)c3c2=O)cc1` the value was > 46 µM (inactive); for `CS(=O)c1ccc(-c2nc(-c3ccc(F)cc3)c(-c3ccncc3)[nH]2)cc1` (stereo unspecified), > 46 µM (inactive); for `O=c1c(O)c(-c2ccc(O)cc2)oc2cc(O)cc(O)c12`, > 20.6 µM (inactive) and > 46 µM (inactive).

Regarding `O=c1cc(-c2ccccc2)oc2cc(O)c(O)c(O)c12`, the Potency was > 46 µM (inactive).

Take `O=c1cc(-c2ccccc2)oc2cc(O)cc(O)c12`: the Potency is > 20.6 µM (inactive). Take `CCCCC1C(=O)N(c2ccccc2)N(c2ccccc2)C1=O`: the Potency was > 46 µM (inactive). Regarding `O=C1C[C@@H](c2ccc(O)cc2)Oc2cc(O)cc(O)c21`, the Potency is > 20.6 µM (inactive) and > 46 µM (inactive). Turning to `CCN(CC)C(=O)c1ccc(O)c(OC)c1`, the Potency was > 46 µM (inactive) and > 20.6 µM (inactive). As to `O=c1cc(-c2ccc(O)cc2)oc2cc(O)cc(O)c12`, the Potency is > 46 µM (inactive) and > 20.6 µM (inactive). For `CCCCCCCCCCCC1=C(O)C(=O)C=C(O)C1=O`, the Potency is > 46 µM (inactive).

Consider `CC(=O)c1ccc(S(=O)(=O)NC(=O)NC2CCCCC2)cc1`, for which the Potency was > 46 µM (inactive) and > 20.6 µM (inactive). On to `Clc1ccc(Cn2c(CN3CCCC3)nc3ccccc32)cc1`, for which the Potency is > 46 µM (inactive) and > 20.6 µM (inactive). Under `COc1ccc2c3c1OC1C[C@@H](O)C=C[C@@]31CCN(C)C2` (stereo partly specified) stands > 20.6 µM (inactive); under `COc1cccc(-c2cc(=O)c3ccccc3o2)c1N`, > 46 µM (inactive). For `CC/C(=C(\c1ccccc1)c1ccc(OCCN(C)C)cc1)c1ccccc1` the value was > 46 µM (inactive) and > 20.6 µM (inactive); for `NC(N)=Nc1nc(CSCC/C(N)=N/S(N)(=O)=O)cs1`, > 46 µM (inactive) and > 20.6 µM (inactive).
